Compound activity deposited in PubChem by Broad Institute.
PDI inh – inhibitors of human PDI, primary screen, biochemical, turbidity, single point, plate reader | Protein disulfide-isomerase (Homo sapiens), P07237 | PDI insulin aggregation turbidity, A650, 90 min | inhibition, % at 10 µM | 350,000 compounds, 0.052% hits;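 active means mean inhibition across replicates of 30% or more, whatever share of single replicates reach that level; inconclusive means mean inhibition below 30% while every single replicate reaches 30%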
MLL AF4-AF9 inh – inhibitors of AF4 peptide binding to AF9, primary screen, biochemical, AlphaScreen, biotin-AF4 peptide, FLAG-AF9, single point | Protein AF-9 (Homo sapiens), P42568 | inhibition, % at 10 µM | 350,000 compounds, 0.47% hits | AID 651704, 2012;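 active means every replicate reaching a set inhibition limit, whatever the replicate mean, cut at about 25% in these data; inconclusive means mean inhibition reaches that limit but some replicates miss it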
DENV2 CPE – inhibitors of DENV2 cytopathic effect, primary screen, cell-based, plate reader, single concentration. DENV2-infected cells, cytopathic effect rescue. CPE inhibition, % at 9.99 µM. 350,000 compounds, 1.7% hits; in the data active means CPE inhibition above about 20%, passing the limit was not always enough; inconclusive means no clear call, values can overlap the other calls; tested in BHK-21 cells
ERAP1 HTS inh – human ERAP1 aminopeptidase inhibitors, primary screen, biochemical, single point, plate reader. 340,000 compounds, 0.15% hits. recombinant ERAP1, Leu-AMC fluorescence, 60 min. inhibition, % at 10.7 µM. Endoplasmic reticulum aminopeptidase 1 (Homo sapiens), Q9NZ08. AID 652197, 2013;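 active means mean replicate inhibition of at least 30%, or all replicates individually reaching that 30% level; inactive means mean below 30% and not every replicate reaching it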
ERp5 block – inhibitors of ERp5-driven insulin aggregation, primary screen, biochemical, turbidity, absorbance 650 nm, single point; Protein disulfide-isomerase A6 (Homo sapiens), Q15084; 90 min; inhibition, % at 9.99 µM; 350,000 compounds, 0.05% hits;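 active means mean replicate inhibition above about 25%, with every replicate also reaching it, limit read from the data, passing the limit was not always enough; inconclusive means only one of those two criteria met; inactive means neither criterion met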
Target sequence (Q15084 whole entry, looked up): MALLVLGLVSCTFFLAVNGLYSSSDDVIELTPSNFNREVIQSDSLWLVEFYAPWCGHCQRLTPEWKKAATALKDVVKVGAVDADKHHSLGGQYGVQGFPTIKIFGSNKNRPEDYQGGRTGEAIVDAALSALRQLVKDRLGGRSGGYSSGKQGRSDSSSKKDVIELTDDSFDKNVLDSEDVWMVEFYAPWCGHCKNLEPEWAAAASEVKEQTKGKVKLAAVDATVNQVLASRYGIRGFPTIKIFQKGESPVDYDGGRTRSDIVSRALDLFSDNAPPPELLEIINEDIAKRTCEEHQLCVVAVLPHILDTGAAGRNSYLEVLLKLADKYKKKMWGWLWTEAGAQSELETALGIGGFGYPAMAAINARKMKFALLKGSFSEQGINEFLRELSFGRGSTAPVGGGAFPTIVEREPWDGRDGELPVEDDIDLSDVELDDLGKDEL
A number is an active result; ! = a repeat was not active. An excerpt weighted towards active compounds, which were near 1.8% of everything screened.

Results for CC(=O)Nc1ccc2c(c1)C(=O)N(C)[C@H]1CC[C@H](CC(=O)NCc3ccccc3)O[C@H]1CO2 ?
MLL AF4-AF9 inh: inactive; DENV2 CPE: inconclusive; ERAP1 HTS inh: inactive; ERp5 block: inactive

Results for C[C@@H]1CN([C@@H](C)CO)S(=O)(=O)c2ccc(C#CC3CCCC3)cc2O[C@H]1CN(C)C ?
MLL AF4-AF9 inh: inactive; DENV2 CPE: 22; ERAP1 HTS inh: inactive; ERp5 block: inactive

Results for N#Cc1cccnc1N1CCN(C(=O)c2ccc3c(c2)S(=O)(=O)c2ccccc2C3=O)CC1 ?
PDI inh: inactive; MLL AF4-AF9 inh: inactive; DENV2 CPE: inactive; ERAP1 HTS inh: inactive; ERp5 block: inactive

What do the screens show for `Cc1cccc(-c2ccc([C@@H]3[C@@H](CO)N4CCCCN(S(=O)(=O)c5cccc(C)c5)C[C@@H]34)cc2)c1`?
MLL AF4-AF9 inh: inactive; DENV2 CPE: 21; ERAP1 HTS inh: inactive; ERp5 block: inactive

What do the screens show for `C[C@@H]1CN([C@@H](C)CO)C(=O)c2ccccc2-c2ccccc2CO[C@H]1CN(C)C(=O)Nc1cccc(Cl)c1Cl`?
MLL AF4-AF9 inh: inactive; DENV2 CPE: inactive

Results for C[C@@H]1CCCCO[C@@H](CN(C)C(=O)CCC(F)(F)F)[C@H](C)CN([C@H](C)CO)C(=O)c2cc(NC(=O)c3ccncc3)ccc2O1 ?
MLL AF4-AF9 inh: inactive; DENV2 CPE: 21; ERAP1 HTS inh: inactive; ERp5 block: inactive

Results for Cc1cc(N/N=C/c2ccc(O)cc2)c2cccc(C)c2n1 ?
PDI inh: inactive; MLL AF4-AF9 inh: inconclusive; DENV2 CPE: inactive; ERAP1 HTS inh: inactive; ERp5 block: inactive

Results for COc1ccc2c3c(n(C)c2c1)[C@@H](CO)N(C(=O)CN(C)C)CC31CCN(C(=O)CN(C)C)CC1 ?
MLL AF4-AF9 inh: inactive; DENV2 CPE: inactive; ERAP1 HTS inh: inactive; ERp5 block: inactive

What do the screens show for `CN1C(=O)c2cc(NC(=O)c3ccc(C(F)(F)F)cc3)ccc2OC[C@@H]2O[C@@H](CC(=O)NC3Cc4ccccc4C3)CC[C@@H]21`?
MLL AF4-AF9 inh: inactive

Results for CCn1cnc2c1c(=O)n(CC(=O)NCc1ccccc1)c(=O)n2Cc1ccccc1 ?
PDI inh: inactive; MLL AF4-AF9 inh: inactive; DENV2 CPE: inactive; ERAP1 HTS inh: inactive; ERp5 block: inactive

Results for COc1ccc2c(c1)C(=O)O[C@@H](c1ccccc1)C[C@@H](O)C(=O)CC2 ?
MLL AF4-AF9 inh: inactive; DENV2 CPE: 33.2; ERAP1 HTS inh: inactive; ERp5 block: inactive

What do the screens show for `Cc1ccccc1-c1ccc(C2[C@@H]3CN(C(=O)Cc4ccncc4)C[C@H]2N3)cc1` (some centres not stated)?
DENV2 CPE: 86!

What do the screens show for `C[C@H]1CN([C@@H](C)CO)C(=O)c2cc(-c3cccc(C#N)c3)cnc2O[C@@H]1CN(C)Cc1cccnc1`?
MLL AF4-AF9 inh: inactive; DENV2 CPE: inactive; ERAP1 HTS inh: inactive; ERp5 block: inactive

How did O=C(C[C@H]1CC[C@H]2[C@@H](COC[C@@H](O)CN2Cc2nccs2)O1)NCc1ccccc1 do in these assays?
MLL AF4-AF9 inh: inactive; DENV2 CPE: inactive; ERAP1 HTS inh: inactive; ERp5 block: inactive

How did Cc1ccc2c(c1)N(C(=O)CCC(=O)NCCCN1CCOCC1)CC(C)O2 (configuration not stated) do in these assays?
MLL AF4-AF9 inh: inactive; DENV2 CPE: inactive; ERAP1 HTS inh: inactive; ERp5 block: inactive

Results for C[C@H](O)C#Cc1ccc([C@H]2[C@@H](CO)N3CCCCN(C(=O)c4ccncc4)C[C@H]23)cc1 ?
MLL AF4-AF9 inh: inactive; DENV2 CPE: inactive; ERAP1 HTS inh: inactive; ERp5 block: inactive

What do the screens show for `COc1ccc(NC(=O)N(C)C[C@H]2OCCCC[C@@H](C)Oc3ccc(NC(=O)CCC(F)(F)F)cc3C(=O)N([C@@H](C)CO)C[C@H]2C)cc1`?
MLL AF4-AF9 inh: inactive; DENV2 CPE: 21; ERAP1 HTS inh: inactive; ERp5 block: inactive

Results for CCN(CC)S(=O)(=O)c1cccc(C(=O)NCC2(N3CCOCC3)CCCCC2)c1 ?
PDI inh: inactive; MLL AF4-AF9 inh: inactive; DENV2 CPE: 95; ERAP1 HTS inh: inactive; ERp5 block: inactive

How did O=C(Cc1ccc2c(c1)OCCO2)N1CCN(S(=O)(=O)c2cccc(Cl)c2Cl)CC1 do in these assays?
PDI inh: inactive; MLL AF4-AF9 inh: 30; DENV2 CPE: inactive; ERAP1 HTS inh: inactive; ERp5 block: inactive

What do the screens show for `O=C(NCC(c1ccco1)N1CCN(c2ccccc2)CC1)C1CCCCC1` (configuration not stated)?
PDI inh: inactive; MLL AF4-AF9 inh: inactive; DENV2 CPE: 72.0; ERAP1 HTS inh: inactive; ERp5 block: inactive

Results for C[C@H]1CN([C@@H](C)CO)C(=O)c2cc(C#CC(C)(C)O)cnc2O[C@H]1CN(C)Cc1cncnc1 ?
MLL AF4-AF9 inh: inactive; DENV2 CPE: 33; ERAP1 HTS inh: inactive; ERp5 block: inactive

How did COc1ccc(NC(=O)Nc2cccc3c2O[C@@H](CN(C)C(=O)Nc2ccc(OC)cc2)[C@H](C)CN([C@@H](C)CO)C3=O)cc1 do in these assays?
MLL AF4-AF9 inh: inactive; DENV2 CPE: inactive; ERAP1 HTS inh: inactive; ERp5 block: inactive

How did Cc1cc(C)nc(NC(=O)c2ccc([N+](=O)[O-])o2)n1 do in these assays?
PDI inh: inactive; MLL AF4-AF9 inh: inactive; DENV2 CPE: 93; ERAP1 HTS inh: inactive; ERp5 block: inactive

How did COc1ccc2c(=O)cc(-c3ccncc3)oc2c1OC do in these assays?
PDI inh: inactive; MLL AF4-AF9 inh: inactive; DENV2 CPE: 33; ERAP1 HTS inh: inactive; ERp5 block: inactive

Results for O=C(O)C1CSC(c2coc3ccccc3c2=O)N1 (configuration not stated) ?
PDI inh: inactive; MLL AF4-AF9 inh: inactive; DENV2 CPE: inactive; ERAP1 HTS inh: inactive; ERp5 block: inactive

Results for Cc1noc(C)c1NC(=O)N(C)C[C@@H]1OCCCC[C@@H](C)Oc2ccc(NC(=O)Nc3ccc(C(F)(F)F)cc3)cc2C(=O)N([C@H](C)CO)C[C@@H]1C ?
MLL AF4-AF9 inh: inactive; DENV2 CPE: inactive; ERAP1 HTS inh: inactive; ERp5 block: inactive

How did CC(O)CNc1nc2sc3c(c2c(=O)n1Cc1ccco1)CCCCC3 (configuration not stated) do in these assays?
PDI inh: inactive; MLL AF4-AF9 inh: inactive; DENV2 CPE: 29; ERAP1 HTS inh: inactive; ERp5 block: inactive

Results for O=C(NCCO)c1cccc2c1C(=O)c1ccccc1-2 ?
PDI inh: inactive

What do the screens show for `CCC(C)N1CCC2(CC1)N=c1c(c3c4c5c(C)c(O)c3c(O)c1=NC(=O)C(C)=CC=C[C@H](C)[C@H](O)[C@@H](C)[C@@H](O)[C@@H](C)[C@H](OC(C)=O)[C@H](C)[C@@H](OC)C=CO[C@@](C)(O5)C4=O)N2` (some centres not stated)?
PDI inh: inactive; MLL AF4-AF9 inh: 27.0; DENV2 CPE: inactive; ERAP1 HTS inh: inactive; ERp5 block: inactive

What do the screens show for `O=C(/C(=N/N=C/c1ccc(O)c(O)c1)c1ccccc1)c1ccccc1`?
PDI inh: inactive; MLL AF4-AF9 inh: 35; DENV2 CPE: inactive; ERAP1 HTS inh: inactive; ERp5 block: inactive
